Source: PubChem
This excerpt belongs to a sample that is enriched for hits.
IL1B secr inh: blocks inflammasome-driven IL-1 beta release | THP-1 LPS/ATP IL-1B secretion, AlphaLISA, 16 h; active compounds read low | activity change, % at 57.5 µM | 360,000 compounds, 4.7% hits | AID 743279; in the data active = activity change below about -50%; inconclusive = mostly about -30% to -49%
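Secreted IL-1B measured by AlphaLISA bead assay after 16 h compound exposure of THP-1 cells; compounds (final up to 57.5 uM) added 1 h before LPS (250 ng/mL) and ATP (1.25 mM) stimulation; lower signal means less secretion.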
TDP1 cell CPT: growth inhibition of DT40 Tdp1-/-;hTDP1 cells with camptothecin (screen for TDP1 inhibitors); chicken DT40 Tdp1-/-;hTDP1 cells + 20 nM CPT, ATP luminescence, 48 h; Potency, µM (series often up to 46.2 µM), inactives show at the highest dose activity change, negative = growth inhibition, actives largely listed as inhibitors; 420,000 compounds, 12% hits; AID 686979; note: potency is the fitted concentration of half-maximal effect; nearly all actives have a fitted effect of over 55% in size
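Chicken DT40 Tdp1-/- cells stably complemented with human TDP1 were seeded at 400 cells/well in medium containing 20 nM camptothecin, exposed to pin-transferred compounds, and grown at 37 °C for at least 48 hr. Viability was read as ATP luminescence.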
DT40 TDP1 no CPT: qHTS for Inhibitors of human tyrosyl-DNA phosphodiesterase 1 (TDP1): qHTS in cells in absence of CPT. DT40 Tdp1-/- hTDP1 cells, no CPT, ATP luminescence, 48 h. Potency, µM (highest dose often 46.2 µM), inactives show at the top dose activity change, negative = growth inhibition, hits mostly inhibitors. 420,000 compounds, 15% hits. AID 686978, 2013; note: potency is the fitted concentration of half-maximal effect; nearly all actives have a fitted effect of over 55% in size
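Growth of hTDP1-complemented DT40 Tdp1-knockout cells is measured by ATP luminescence after at least 48 hr compound exposure at 37 °C, with DMSO substituting for the 20 nM CPT used in the parallel screen.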
HT1080NT lethal: kills 2HG-producing HT-1080-NT fibrosarcoma cells; HT-1080-NT fibrosarcoma viability, CellTiter-Glo ATP luminescence, 48 h; Potency, µM (series often up to 46.1 µM), for the others: at the highest dose activity, negative = less viability, actives largely listed as cytotoxic; AID 686970; 360,000 compounds, 1.6% hits;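 note: NT is the 2HG producing partner of a matched IDH1 knockdown line; potency is the fitted concentration of half-maximal effect; 0% = DMSO-treated cells and -100% = media-only wells without cells; nearly all actives have a fitted effect of over 55% in size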
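HT-1080-NT fibrosarcoma cells (2HG-overproducing), 750 cells/well in RPMI with 5% FBS, dosed after 2 h and incubated 48 h at 37C. CellTiter-Glo luminescence normalized to DMSO and no-cell wells; concentration-response curves fitted and classed.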
HT1080 IDH1KD tx: kills HT-1080 cells with IDH1 knockdown. HT-1080 IDH1 knockdown viability, ATP luminescence, 48 h. Potency, µM (doses to about 46.1 µM), inactives show top-dose activity, negative = toxicity, actives largely listed as cytotoxic. 360,000 compounds, 2% hits. AID 686971;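 note: potency is the fitted concentration of half-maximal effect; 0% = DMSO wells and -100% = cell-free medium wells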
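IDH1KD HT-1080 cells, 750/well, RPMI + 5% FBS; compound pinned after 2 h settling; 48 h, 37 °C; CellTiter-Glo luminescence; % activity normalised to DMSO and no-cell wells; curves fitted, classed by r2 and efficacy.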
ALOX12 inh: ALOX12 (human) lipoxygenase inhibition | P18054 | purified 12hLO, xylenol orange hydroperoxide absorbance | 580,000 compounds, 1.1% hits | Potency, µM (series often up to 108 µM), for inactives: at the highest dose activity change, negative = inhibition, most hits filed as inhibitors; note: potency is the fitted concentration of half-maximal effect
Target sequence (P18054 whole entry, looked up): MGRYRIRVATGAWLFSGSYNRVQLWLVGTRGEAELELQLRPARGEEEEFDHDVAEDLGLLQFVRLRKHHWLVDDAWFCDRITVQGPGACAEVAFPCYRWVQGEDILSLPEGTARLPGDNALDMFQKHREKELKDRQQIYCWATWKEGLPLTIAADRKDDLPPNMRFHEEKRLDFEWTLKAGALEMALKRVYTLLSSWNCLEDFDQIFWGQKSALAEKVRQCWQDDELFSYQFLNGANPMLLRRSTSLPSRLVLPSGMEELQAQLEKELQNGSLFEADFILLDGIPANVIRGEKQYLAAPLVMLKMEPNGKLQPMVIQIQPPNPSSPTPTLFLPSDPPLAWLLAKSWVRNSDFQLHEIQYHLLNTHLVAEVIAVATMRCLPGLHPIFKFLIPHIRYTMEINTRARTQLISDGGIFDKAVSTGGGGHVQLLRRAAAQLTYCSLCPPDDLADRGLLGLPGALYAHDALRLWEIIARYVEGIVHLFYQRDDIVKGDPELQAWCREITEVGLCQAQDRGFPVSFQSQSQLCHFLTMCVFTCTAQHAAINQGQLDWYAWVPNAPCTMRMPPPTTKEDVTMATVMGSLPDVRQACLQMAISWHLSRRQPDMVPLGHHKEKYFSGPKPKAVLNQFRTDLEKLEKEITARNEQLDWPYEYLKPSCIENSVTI
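Purified human 12hLO at 150 nM in 25 mM Hepes, 0.01% Triton X-100, pH 7.0, preincubated 15 min at room temperature with compound. Reaction started with 40 uM arachidonic acid, 30 min at room temperature. Hydroperoxide measured by Fe-xylenol orange, 573/405 nm absorbance ratio.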
* = called active by the depositor; ? = inconclusive; . = no result shown; [ ] = remark or other dose. Unless noted, calls come from the whole dose curve; as a rule, active = well fitted curve in the direction sought with a large enough effect; inconclusive = small, poorly fitted or top-dose-only effect, or another doubt; inactive = no such curve, though single readings can be large; an effect the other way counts as inactive or inconclusive. Unless noted, % is set by controls: 0 for no effect and ±100 for the full control effect.

SMILES	IL1B secr inh	TDP1 cell CPT	DT40 TDP1 no CPT	HT1080NT lethal	HT1080 IDH1KD tx	ALOX12 inh
CCCCn1c(=O)[nH]c(=O)c2c1nc(COC(=O)c1ccccc1)n2CCC(C)C	.	.	.	.	.	-9.6%
CCCc1n[nH]c2c1/C(=N\OCC)CC(C)(C)C2	-6.2	-1.1%	-0.9%	-8.5%	-12.0%	39.8µM*
CCOc1ncccc1NC(=O)N1CCN(c2cnccn2)CC1	.	.	.	.	.	12.9%
COc1cccc(C2C(C(C)=O)=C(O)C(=O)N2CCc2c[nH]c3ccccc23)c1 (stereo not drawn)	10.0	-4.4%	-24.3%	-15.1%	2.7%	5.01µM*
Oc1c(N=Nc2ccccn2)ccc2ccccc12	-53.8*	1.46µM*	1.64µM*	?	2.31µM*	-7.7%
Nc1ccsc1C(=O)N[C@H](Cc1ccncc1)C1CC(O)C1 (stereo partly drawn)	.	.	.	.	.	-14.1%
O=C(O)/C=C/c1ccc(Cl)cc1	.	.	.	.	.	-1.9%
O=C(COc1ccc([N+](=O)[O-])cc1)Nc1ccc(CN2CCOCC2)cc1	11.2	?	20.6µM*	0.3%	0.3%	1.0%
COc1cccc(CNC(=O)N2CCc3c(sc4c3CCCC4)C2c2ccc(F)cc2)c1 (stereo not drawn)	.	?	14.6µM*	.	.	-14.4%
O=C(Nc1ccccc1F)c1cnn2c1NC(=C1CC1)C=C2C(F)F	.	-3.4%	-11.8%	15.5%	3.6%	.
COc1ccccc1-c1nnc(NC(=O)c2ccc(S(=O)(=O)N(C)CC3CCCO3)cc2)o1 (stereo not drawn)	15.9	?	?	-18.1%	?	0.0%
CN1CCN(c2ccc(NC(=O)c3ccccc3F)nc2)CC1	.	.	.	.	.	-3.0%
COc1ccc2oc(C(=O)N3CCC(C(=O)Nc4ccc5c(c4)OCO5)CC3)c(C)c2c1	.	.	.	.	.	7.6%
CC(C)NC(=O)c1cc2c(-c3ccc(Cl)cc3)nn(C)c2s1	16.2	-7.5%	-20.2%	0.0%	-1.5%	11.9%
COc1ccc(OC)c(CNc2ncc(-c3ccc(F)cc3)n2C)c1	-18.1	?	?	3.1%	-1.1%	4.2%
O=C(NC1CCCCC1)c1ccc(-c2cn[nH]c2)c2ccoc12	-9.8	23.1µM*	16.4µM*	-24.1%	-17.2%	-6.5%
COC(=O)c1ccc(NC(=O)CSc2ccc(-c3cccs3)nn2)cc1	.	-17.5%	-15.4%	.	.	-5.6%
O=C(Nc1ccccc1)c1ccc[n+](Cc2ccc([N+](=O)[O-])cc2)c1	-59.2*	0.1%	1.6%	4.7%	5.5%	1.7%
COc1ccc(C(=O)N[C@H]2CO[C@H]3[C@@H]2OC[C@H]3OCc2ccccc2)cc1	.	.	.	.	.	14.3%[176 µM]
O=C(NCc1ccccc1)C1C(c2ccc3c(c2)OCO3)=Nc2ccccc2N1C(=O)c1ccco1 (stereo not drawn)	-15.1	?	?	13µM*	8.2µM*	-45.7%
COCCCn1c(C(=O)Nc2ccc3c(c2)OCO3)cc2c(=O)n3cccc(C)c3nc21	-3.3	?	11.6µM*	7.9%	14.1%	-28.1%
Cc1ccccc1NC(=O)Cc1nc(COC(=O)c2ncc(Cl)c(Cl)c2Cl)cs1	-88.4*	?	?	-22.8%	-1.3%	-5.1%
CCCn1c(C)c(CC(=O)N(C)Cc2cccnc2)c2c1CC(C)(C)CC2=O	.	.	.	.	.	22.2%
CN(C)CCCN(Cc1ccccc1)C(=S)Nc1ccc(F)c(Cl)c1	?	-26.8%	18.4µM*	?	?	0.0%
CC(C)NC(=O)c1ccc2c(c1)C1(CCN(CC3CC3)C1)CN2Cc1ccccc1 (stereo not drawn)	.	.	.	.	.	12.2%[176 µM]
SMILES	IL1B secr inh	TDP1 cell CPT	DT40 TDP1 no CPT	HT1080NT lethal	HT1080 IDH1KD tx	ALOX12 inh
S=C(NCc1ccncc1)Nc1ccc(Cl)c(Cl)c1	-60.7*	?	?	-21.1%	?	-17.7%
CCc1nc2ccc(C(=O)NCCC(C)C)cn2c1N(C)Cc1ccc(OC)cc1	-15.1	?	16.4µM*	?	?	18.2%
CN(C)S(=O)(=O)c1cc(NC(=O)CSc2cccc[n+]2[O-])ccc1Cl	-5.9	-16.8%	4.2%	6.9%	-0.4%	-28.6%
O=C(NCc1ccc(F)cc1)c1cc(C2CCCN(C(=O)c3ccc4c(c3)CCO4)C2)on1 (stereo not drawn)	-1.3	18.4µM*	23.1µM*	-23.6%	-7.5%	1.1%
CCn1ncc(C2=NOC(C(=O)Nc3cccc(C(C)=O)c3)C2)c1C (stereo not drawn)	-14.5	?	20.6µM*	0.0%	-23.4%	-0.8%
COC(=O)CN(C(=S)Nc1ccc(F)cc1)C1CC(=O)N(c2ccc(OC)cc2)C1=O (stereo not drawn)	35.6	?	-24.2%	-17.3%	-1.0%	31.6µM*
CC12CCC(=O)N1C(C(=O)OCC(=O)Nc1ccc(Cl)c(Cl)c1)CS2 (stereo not drawn)	-57.8*	-19.1%	?	-20.2%	-0.4%	0.0%
CCCNC(=O)C1(C)CCCN(C(=O)c2cc(C)nn2C(C)(C)C)C1 (stereo not drawn)	27.9	11.6µM*	?	16.8%	?	4.8%
COCCCNc1nc(SCc2ccccc2)nc2sc3c(c12)CCC3	6.9	?	20.6µM*	-1.8%	12.3%	0.0%
O=C(OCc1ccccc1)c1cnc2ccccc2n1	.	.	.	.	.	2.1%
Nc1ccccc1SSc1ccccc1N	-97.1*	5.17µM*	3.66µM*	?	23.1µM*	?
CCOC(=O)Cc1c(C(=O)OCC)nnc2c(-c3ccc(Cl)cc3)c(C)nn12	.	.	.	.	.	2.1%
CCOC(=O)c1c(C)[nH]c(C(=O)NNC(=O)c2ccccc2)c1C	-1.6	-10.8%	-7.2%	7.9%	17.1%	6.4%
